Measured values reported in PubChem BioAssay AID463173 (ICCB-Longwood Screening Facility, Harvard Medical School, 2010).
Among all 52,000 compounds or so, about 4,300 (8.3%) were called active. Cut-off read from the data, not from the text of the source: active = survival mostly below about 52% (no sharp cut-off); inactive = mostly above about 56%. This excerpt belongs to a sample that is enriched for actives.

Test system: DeltatarO mutant
Assay: S. aureus survival, RN4220 and DeltatarO strains – OD600, teichoic acid synthesis inhibitors, primary screen (AID 463173)
Conditions: S. aureus RN4220 wild type/DeltatarO growth, OD600, 18 h, stronger effect = lower value, screened at 18.75 µg/mL (by protocol)

| SMILES | survival |
| --- | --- |
| O=C(O)CCc1ccc(-c2ccccc2)n1CC(=O)Nc1ccccc1C(F)(F)F | 60% (inactive) |
| CC1(C)OC(=O)C(=C2CCCCCN2)C(=O)O1 | 99% (inactive) |
| Cc1cc(=O)n(Cc2ccccc2)c2c1c(C)nn2C | 20% (active) |
| COC(=O)c1nnn(-c2ccc(Br)cc2)c1C(=O)OC | 79% (inactive) |
| Cc1cc(C)c(NC(=O)Cn2nnc(-c3ccccc3)n2)c(C)c1 | 63% (inactive) |
| COc1ccc2oc(=O)c(C(=O)Nc3ccc(O)cc3)cc2c1 | 98% (inactive) |
| CCOc1ccc(-c2cc(C(=O)N3CCN(S(=O)(=O)c4cc(Cl)ccc4OC)CC3)[nH]n2)cc1 | 73% (inactive) |
| CCCCN(CCCC)c1nc(-c2ccccc2)nc2ccccc12 | 30% (inactive) |
| COc1ccc(Cl)cc1NC(=O)CN(c1cccc(C)c1C)S(=O)(=O)c1ccccc1 | 72% (inactive) |
| Cc1cccn2c(=O)c3cc(C(=O)NCC(C)C)sc3nc12 | 63% (active) |
| CC1=C(C(=O)Nc2ccc(C)cc2C)C(c2ccc([N+](=O)[O-])cc2)n2ncc(C(=O)Nc3ccc(F)cc3)c2N1 (configuration not stated) | 101% (inactive) |
| COc1ccccc1CNC(=O)CS(=O)(=O)Cc1nc(-c2ccccc2C)oc1C | 63% (inactive) |
| O=C(c1ccc(F)cc1)N1CCN(CCc2ccncc2)CC1 | 84% (inactive) |
| Cc1ccc(CNCc2c(C(=O)O)n(Cc3ccccc3C)c3cc(C)ccc23)cc1 | 67% (inactive) |
| COc1cccc(CSc2nc3n(n2)C(c2ccccc2C)C(C(=O)Nc2ccccc2OC)=C(C)N3)c1 (configuration not stated) | 69% (inactive) |
| CCCCOc1ccc(C2C(C(=O)Nc3ccccc3OC)=C(C)Nc3nnnn32)cc1OC (configuration not stated) | 85% (inactive) |
| O=C(c1ccccc1)c1ccc2nc(Nc3cc(Cl)ccc3O)c3nncn3c2c1 | 118% (inactive) |
| CC(Sc1oc(-c2ccco2)nc1S(=O)(=O)c1ccc(Br)cc1)c1ccccc1 (configuration not stated) | 70% (inactive) |
| CCN(CC)S(=O)(=O)c1ccc(NC(=O)CCc2c(C)nc3cc(-c4ccc(Cl)cc4)nn3c2C)cc1 | 92% (inactive) |

| SMILES | survival |
| --- | --- |
| COc1ccc(-n2c(-c3ccc(C)cc3)cc3c2CC(C)(C)CC3=O)c(OC)c1 | 101% (inactive) |
| Cc1nc(-c2ccc(S(=O)(=O)NCc3ccc(N(C)C)cc3)cc2)co1 | 83% (inactive) |
| COc1cc2c(C(=O)N3CCN(c4cccc(C)c4)C(C)C3)cn(CC(C)C)c(=O)c2cc1OC (configuration not stated) | 46% (active) |
| c1ccc(Cn2nnnc2C(c2ccccc2)N2CCN(Cc3ccncc3)CC2)cc1 (configuration not stated) | 78% (inactive) |
| Cc1cc(C)cc(NC(=O)c2sc3nc(-c4cc5ccccc5oc4=O)[nH]c(=O)c3c2C)c1 | 43% (active) |
| CCOC(=O)c1cnc(N2CCN(c3cccc(C)c3C)CC2)c2ccccc12 | 77% (inactive) |
| CCN(c1ccc(OC)cc1)S(=O)(=O)c1nnc(NC(=O)COc2ccc(F)cc2)s1 | 70% (inactive) |
| Cc1nn(-c2ccc(Cl)cc2)c2nc(-c3cccnc3)cc(C(F)(F)F)c12 | 39% (active) |
| Cc1cc2[nH]c(=O)c(=O)[nH]c2cc1S(=O)(=O)N1CCN(c2cccc(C(F)(F)F)c2)CC1 | 78% (inactive) |
| COc1ccc(-c2[nH]c(-c3ccccc3)nc2SCC(=O)NC2CCCC2)cc1 | 67% (inactive) |
| COc1nc(C)ccc1-c1noc(-c2ccccc2)n1 | 102% (inactive) |
| Cc1ccc(-c2cn3c(n2)sc2cc(C(=O)NC4CCCCCC4)ccc23)cc1 | 94% (inactive) |
| Cc1ccc(-c2nc(-c3cc4cccc(OCc5ccccc5F)c4oc3=O)no2)cc1 | 60% (inactive) |
| COc1ccc(N(CC(C)C)S(=O)(=O)c2nnc(NC(=O)c3ccco3)s2)cc1 | 41% (active) |
| CSc1cccc(NC(=O)N2CCN(S(=O)(=O)c3ccc4c(ccn4C)c3)CC2)c1 | 58% (inactive) |
| CCCC(=O)N(c1ccc2oc3c(c2c1)CCCC3)S(=O)(=O)c1ccc(CC)cc1 | 39% (active) |
| CCC1CCCCN1CCCNC(=O)c1ccc2c(c1)sc1nc(-c3ccc(F)cc3)cn12 (configuration not stated) | 14% (active) |
| CCOCCn1ccc2c(OCC(=O)Nc3cc(C)cc(C)c3)cccc2c1=O | 83% (inactive) |
| Cc1cc(N2CCN(C)CC2)nc2ccc(NC(=O)Nc3cccc(Cl)c3)cc12 | 70% (inactive) |

| SMILES | survival |
| --- | --- |
| Cc1ccc(NC(=O)CC(C)S(=O)(=O)c2ccc3c(c2)NC(=O)CO3)cc1C (configuration not stated) | 85% (inactive) |
| O=C1c2ccccc2-c2nc3ncnn3c(-c3ccc4c(c3)OCO4)c21 | 49% (active) |
| CCOC(=O)Cn1cc2c(c1-c1ccc(Cl)cc1)c(=O)n(C)c(=O)n2C | 60% (inactive) |
| Cc1ccc(-c2[nH]c3c(c2-c2c(-n4cccc4)n(C)c(=O)[nH]c2=O)c(=O)[nH]c(=O)n3C)cc1 | 65% (inactive) |
| COc1ccc(NC(=O)Cn2nc(-c3ccccc3)c3cnc4ccc(C)cc4c32)cc1 | 63% (inactive) |
| CS(=O)(=O)c1ncc(Cl)c(C(=O)Nc2c(C(=O)c3ccc(Cl)cc3)oc3ccccc23)n1 | 109% (inactive) |
| CCn1c2c(c(=O)n3ncc(C(=O)Nc4ccc(C(=O)OC)cc4)c13)CN(Cc1ccc(OC)cc1)CC2 | 81% (inactive) |
| CCOc1ccc2oc(=O)cc(CN3CCN(C(=O)c4ccc(OC)c(OC)c4)CC3)c2c1 | 50% (inactive) |
| O=C(Cn1c(=O)n(-c2ccccc2)c(=O)c2ccc(C(=O)NCc3ccc4c(c3)OCO4)cc21)Nc1ccc(F)cc1 | 64% (inactive) |
| COc1ccc(S(=O)(=O)NCCS(=O)(=O)N2CCN(c3ccccc3)CC2)cc1C | 102% (inactive) |
| CCOc1ccc(C(=O)NCCSc2c(C)[nH]c3ccccc23)cc1OCC | 56% (inactive) |
| COc1ccc(CNC(=O)c2ccc(-c3nc(CSc4ccc(C)cc4)c(C)o3)cc2)cc1OC | -1% (active) |
| Cc1cccc(Cn2nnc3c(=O)[nH]c(C4CCN(C(=O)c5ccc(F)cc5)CC4)nc32)c1 | 28% (active) |
| CCCn1c(CNC(=O)c2ccc(F)cc2)nc2ccccc21 | 76% (inactive) |
| CCc1ccc(C2C(C(=O)Nc3ccccc3OC)=C(C)Nc3c(C(=O)Nc4ccc(C)cc4)cnn32)cc1 (configuration not stated) | 68% (inactive) |
| Cc1cc(C)c(NC(=O)CSc2ccc(-c3sc(-c4ccccc4)nc3C)nn2)c(C)c1 | 33% (inactive) |
| CCCOc1ccc(NC(=O)CC2C(=O)N(c3ccc(C)cc3)C(=O)N2C2CCCC2)cc1 (configuration not stated) | 67% (inactive) |
| CC1=C(C(=O)Nc2cccnc2)C(c2ccccc2)n2nc(SCc3ccccc3)nc2N1 (configuration not stated) | 74% (inactive) |
| CCCSc1nnc2c(n1)OC(c1ccc(Br)s1)Nc1ccccc1-2 (configuration not stated) | 53% (inactive) |
